Laboratory results published in PubChem BioAssay (NCI).
Values joined by “and” are separate entries in the source; they are usually repeats but may differ in a detail not shown here. Equal values may be shown once. This is part of a sample that, as a whole, favours compounds with a hit. Of some 83,000 tested, about 20% had one in any assay.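 Compound tested at a single concentration for 48 hours in 96-well plates; a percent growth value below 10 was scored as active.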 Active and inactive are the calls of the source.

Legend:
Assay in all cases: NCI-60 one-dose screen, 48 h (100 = growth as untreated, 0 = no growth, -100 = all killed)
[1] = test system: HT29 colon
[2] = test system: SNB-75 CNS; conditions: 10 µM unless noted
[3] = test system: SNB-19 CNS
[4] = test system: U251 CNS; conditions: 10 µM unless noted
[5] = test system: PC-3 prostate; conditions: 10 µM unless noted
[6] = test system: SK-MEL-5 melanoma
[7] = test system: UACC-62 melanoma
[8] = test system: LOX IMVI melanoma; conditions: 10 µM unless noted
[9] = test system: SK-MEL-28 melanoma

Measured: growth

Cc1onc(-c2c(F)cccc2Cl)c1-c1ncc(-c2ccc(Cl)cc2)o1
25.4% (inactive) and 6.61% (active): [6]; 10 µM unless noted
inactive: [1]; 10 µM unless noted 23.3% and 21.8% | [2] 84% and 62% | [3]; 10 µM unless noted 80.7% and 40% | [4] 41.1% | [5] 31% and 34.5% | [7]; 10 µM unless noted 29.7% and 32.2% | [8] 12.5% | [9]; 10 µM unless noted 68.8% and 50.2%

OC1CCCN(Cc2ccccc2)C1 (centres undefined)
inactive: [1]; 10 µM unless noted 102% | [2] 113% | [3]; 10 µM unless noted 92.2% | [4] 120% | [5] 97.4% | [6]; 10 µM unless noted 102% | [7]; 10 µM unless noted 91.1% | [8] 96.5% | [9]; 10 µM unless noted 108%

COc1cc(Cl)ccc1C
inactive: [3]; 10 µM unless noted 79% | [4] 78% | [5] 74.1% | [6]; 10 µM unless noted 96.3% | [7]; 10 µM unless noted 66.4% | [8] 77.1% | [9]; 10 µM unless noted 112%

COc1cc(NCCCCCNC(C)C)c2ncccc2c1
inactive: [1]; 10 µM unless noted 85.9% and 67.1% | [2] 84.2% and 73.7% | [3]; 10 µM unless noted 96.1% and 81.2% | [4] 94.8% and 85.9% | [5] 86.3% and 89.1% | [6]; 10 µM unless noted 98.4% and 99% | [7]; 10 µM unless noted 83.7% | [8] 87.3% and 82.5% | [9]; 10 µM unless noted 98.5% and 98.7%

CN(C)C(=N)N=C(N)N
inactive: [1]; 10 µM unless noted 98.6% and 113% | [2] 101% and 114% | [3]; 10 µM unless noted 106% and 108% | [4] 81.1% and 118% | [5] 104% | [6]; 10 µM unless noted 103% and 131% | [7]; 10 µM unless noted 99.7% and 120% | [8] 87% and 110% | [9]; 10 µM unless noted 116% and 106%

O=C1C2=C(Nc3cc(Cl)ccc3N2)OC1c1c[nH]c2ccc(COc3ccccc3)cc12 (centres undefined)
active: [2] -2.61%
inactive: [1]; 10 µM unless noted 86.4% | [3]; 10 µM unless noted 30.4% | [4] 52.2% | [5] 45.7% | [6]; 10 µM unless noted 81% | [7]; 10 µM unless noted 68.7% | [8] 70.2% | [9]; 10 µM unless noted 94%

COc1cc2c(cc1O)C(=O)CCCC2
inactive: [1]; 10 µM unless noted 97.2% | [2] 89.3% | [3]; 10 µM unless noted 101% | [4] 96.8% | [5] 87.6% | [6]; 10 µM unless noted 102% | [7]; 10 µM unless noted 106% | [8] 90.8% | [9]; 10 µM unless noted 111%

CCOC(=O)C(N)Cc1cc(I)c(O)c(I)c1 (centres undefined)
inactive: [1]; 10 µM unless noted 105% and 104% | [2] 102% and 83.8% | [3]; 10 µM unless noted 109% and 95.9% | [4] 104% and 110% | [5] 98.3% and 89.8% | [6]; 10 µM unless noted 105% and 108% | [7]; 10 µM unless noted 101% and 97% | [8] 110% and 105% | [9]; 10 µM unless noted 111% and 116%

O=C(c1ccncc1)c1c(Cc2ccccc2)ccc2ccccc12
inactive: [1]; 10 µM unless noted 84.9% | [2] 90.4% | [3]; 10 µM unless noted 96.7% | [4] 88.8% | [5] 83% | [6]; 10 µM unless noted 80.1% | [7]; 10 µM unless noted 66.3% | [8] 90.8% | [9]; 10 µM unless noted 90.2%

CN1C2C=CC(=O)C1C1C(=O)N(c3ccccc3)C(=O)C12 (centres undefined)
inactive: [1]; 10 µM unless noted 48.8% | [2] 92.6% | [3]; 10 µM unless noted 95.7% | [4] 62.1% | [6]; 10 µM unless noted 92% | [7]; 10 µM unless noted 84.3% | [8] 38.7% | [9]; 10 µM unless noted 95.4%

Cc1ccc(N)cc1S(=O)(=O)O
inactive: [1]; 10 µM unless noted 95.3% and 124% | [2] 97.3% | [3]; 10 µM unless noted 107% and 108% | [4] 106% and 103% | [5] 98.9% | [6]; 10 µM unless noted 112% and 109% | [7]; 10 µM unless noted 105% and 108% | [8] 105% and 109% | [9]; 10 µM unless noted 109% and 113%

NNC(=O)Nc1ccccc1
inactive: [1]; 10 µM unless noted 106% | [2] 87.9% | [3]; 10 µM unless noted 102% | [4] 99.1% | [6]; 10 µM unless noted 101% | [7]; 10 µM unless noted 94.3% | [8] 98.1% | [9]; 10 µM unless noted 109%

O=C1C=CC(=O)N1Cc1ccco1
inactive: [1]; 10 µM unless noted 34.1% | [2] 101% | [3]; 10 µM unless noted 91% | [4] 81.4% | [5] 81.6% | [6]; 10 µM unless noted 86.4% | [7]; 10 µM unless noted 86.4% | [8] 76.6% | [9]; 10 µM unless noted 113%

COc1ccccc1OCC(O)CO (centres undefined)
inactive: [1]; 10 µM unless noted 100% and 103% | [2] 87.7% and 90.7% | [3]; 10 µM unless noted 96.4% and 84.9% | [4] 96.9% and 81.3% | [5] 52.3% and 91.5% | [6]; 10 µM unless noted 104% and 100% | [7]; 10 µM unless noted 100% | [8] 99.5% and 100% | [9]; 10 µM unless noted 95.5% and 108%

COC(=O)C(Cc1cn(C(C)=O)c2ccccc12)P(=O)(OC)OC (centres undefined)
inactive: [1]; 10 µM unless noted 108% | [2] 89.5% | [3]; 10 µM unless noted 104% | [4] 101% | [5] 88.6% | [6]; 10 µM unless noted 96.8% | [7]; 10 µM unless noted 93.1% | [8] 92.7% | [9]; 10 µM unless noted 114%

Cc1cccc(Cl)c1N
inactive: [1]; 10 µM unless noted 109% | [2] 100% | [3]; 10 µM unless noted 108% | [4] 108% | [5] 95.5% | [6]; 10 µM unless noted 110% | [7]; 10 µM unless noted 103% | [8] 98.6% | [9]; 10 µM unless noted 106%

CC(C)(C)OC(=O)NCCc1ccc(N)cc1
inactive: [1]; 10 µM unless noted 95.6% | [2] 87.6% | [3]; 10 µM unless noted 104% | [4] 103% | [6]; 10 µM unless noted 99.2% | [7]; 10 µM unless noted 100% | [8] 106% | [9]; 10 µM unless noted 112%

O=C1c2ccccc2CN1c1ccccc1
inactive: [1]; 10 µM unless noted 82.4% | [2] 102% | [3]; 10 µM unless noted 88.9% | [4] 101% | [5] 116% | [6]; 10 µM unless noted 96.5% | [7]; 10 µM unless noted 85.9% | [8] 113% | [9]; 10 µM unless noted 120%

O=c1ccn2c(n1)OC1CC2OC1COC(c1ccccc1)(c1ccccc1)c1ccccc1 (centres undefined)
inactive: [1]; 10 µM 108% | [1]; 100 µM 106% | [3]; 10 µM 111% | [3]; 100 µM 91.8% | [4] 89.2% [100 µM] | [6]; 10 µM 100% | [6]; 100 µM 28.5% | [7]; 10 µM 103% | [7]; 100 µM 44.5% | [8] 105% | [9]; 10 µM 118% | [9]; 100 µM 74.3%
